These results are taken from PubChem BioAssay (EPA / NIEHS).

The nature of experiment [1]: ATG_PBREM_CIS: Attagene CIS-FACTORIAL HepG2 Assay for human Phenobarbital-responsive Enhancer Module (PBREM) (AID 2282955). The conditions noted are these: HepG2 PBREM cis-reporter, Attagene multiplexed transcription; actives raise or lower the signal. Summed up: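 HepG2 cells transiently transfected with multiple cis-regulated reporter units measure endogenous transcription factor activity; 24 h compound exposure. Reporter mRNA quantified by RT-PCR, fluorescent labelling, HpaI digestion and capillary electrophoresis; bidirectional fit versus DMSO.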

The target in experiment [2] is Paired box protein Pax-6 (Homo sapiens) (UniProt P26367). Description: ATG_Pax6_CIS: Attagene CIS-FACTORIAL HepG2 Assay for human Paired Box 6 (PAX6) (AID 2282956). The settings on record: HepG2 CIS-FACTORIAL PAX6 reporter transcription, RNA readout; actives raise or lower the signal. In outline:
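Multiplexed cis-reporter HepG2 system; 24 h treatment; reporter mRNA read by RT-PCR/CE fluorescence; bidirectional fit vs DMSO.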

Experiment [3] is described as follows: ATG_PXRE_CIS: Attagene CIS-FACTORIAL HepG2 Assay for human Pregnane X Receptor Element (PXRE) (AID 2282957). The settings on record: HepG2 Attagene CIS-FACTORIAL PXRE reporter, mRNA; actives raise or lower the signal. In outline:
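HepG2 cells transiently transfected with cis-element-driven multiplexed reporter units; after 24 h chemical exposure, reporter mRNA measured by RT-PCR, 6-FAM labelling, HpaI digestion and capillary electrophoresis. Bidirectional fitting relative to DMSO.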

Experiment [4] is described as follows: ATG_PPRE_CIS: Attagene CIS-FACTORIAL HepG2 Assay for human Peroxisome Proliferator-activated Response Element (PPRE) (AID 2282958). The conditions noted are these: HepG2 PPRE cis-element reporter, Attagene transcription factor profiling; actives raise or lower the signal. In outline:
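HepG2 cells are transiently transfected with multiplexed cis-promoter reporter units to report endogenous PPAR activity. After 24 h dosing, reporter mRNA is read by RT-PCR and capillary electrophoresis. Fitting is bidirectional against DMSO.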

A short description of experiment [5]: ATG_RORE_CIS: Attagene CIS-FACTORIAL HepG2 Assay for human RAR-related Orphan Receptor Element (RORE) (AID 2282959). The settings on record: HepG2 Attagene cis-factorial RORE reporter, mRNA; actives raise or lower the signal. Summed up:
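HepG2 cells carrying transiently transfected cis-regulated reporter units; RORE-driven reporter mRNA quantified 24 h post-dosing by RT-PCR, 6-FAM primer extension, HpaI digestion and capillary electrophoresis. Bidirectional fit versus DMSO.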

Experiment [6] in a line: ATG_Sox_CIS: Attagene CIS-FACTORIAL HepG2 Assay for human SRY-box transcription factor (SOX) (AID 2282960). The settings on record: HepG2 Attagene cis-factorial SOX reporter, mRNA; actives raise or lower the signal. In outline: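 HepG2 cells transiently transfected with multiple cis-regulated reporter units, then dosed for 24 h. Reporter mRNA quantified by RT-PCR, fluorescent labelling, HpaI digestion and capillary electrophoresis; bidirectional fit versus DMSO.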

For experiment [7], the target named is Transcription factor Sp1 (Homo sapiens) (UniProt P08047). The experiment is described as follows: ATG_Sp1_CIS: Attagene CIS-FACTORIAL HepG2 Assay for human Specificity Protein 1 (Sp1) (AID 2282961). The conditions noted are these: HepG2 Sp1 cis-reporter transcription, actives raise or lower the signal. Summed up:
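HepG2 cells transiently transfected with multiplexed cis-regulated reporter constructs, chemical exposure 24 h. Reporter mRNA quantified by RT-PCR with capillary electrophoresis; bidirectional fit relative to DMSO.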

The nature of experiment [8]: ATG_SREBP_CIS: Attagene CIS-FACTORIAL HepG2 Assay for human Sterol Regulatory Element Binding (SREBP) (AID 2282962). The conditions noted are these: HepG2 Attagene cis-factorial SREBP reporter, mRNA; actives raise or lower the signal. Summed up: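 mRNA induction of transfected cis-promoter reporters in HepG2 cells, 24 h post-dose. Detection: RT-PCR with 6-FAM-labelled products, HpaI digest, capillary electrophoresis. DMSO served as negative control and baseline.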

Experiment [9] concerns the target Signal transducer and activator of transcription 3 (Homo sapiens) (UniProt P40763). The experiment is described as follows: ATG_STAT3_CIS: Attagene CIS-FACTORIAL HepG2 Assay for human Signal Transducer and Activator of Transcription 3 (STAT3) (AID 2282963). The settings on record: HepG2, Attagene cis-factorial STAT3 reporter transcription; actives raise or lower the signal. Summed up: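 HepG2 cells transiently transfected with multiple cis-element-driven reporter units report endogenous transcription factor activity. After 24 h compound exposure, reporter mRNA is measured by RT-PCR, 6-FAM labelling, HpaI digestion and capillary electrophoresis. Fitted bidirectionally versus DMSO.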

Experiment [10] can be described thus: ATG_TA_CIS: Attagene CIS-FACTORIAL HepG2 Assay for human TA Basal Promoter (AID 2282964). The conditions noted are these: HepG2 Attagene CIS-factorial TA basal promoter reporter; actives raise or lower the signal. Summed up:
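Fluorescence from labelled RT-PCR reporter fragments, separated by capillary electrophoresis, gives the signal. Cells: HepG2 transiently carrying multiple reporter units, 24 h chemical dosing. Gain or loss relative to DMSO.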

Experiment [11] in a line: ATG_TCF_b_cat_CIS: Attagene CIS-FACTORIAL HepG2 Assay for human T-Cell-Factor with beta-catenin (TCF/b-cat) (AID 2282965). The settings on record: HepG2 TCF/beta-catenin cis-reporter transcription, actives raise or lower the signal. Summed up: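 HepG2, transient MRTU transfection, cis-element-driven reporters (endogenous TFs). 24 h compound exposure. Readout: reporter mRNA by RT-PCR + 6-FAM primer extension, HpaI digest, capillary electrophoresis. Gain/loss fit vs DMSO baseline.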

Experiment [12] in a line: ATG_TAL_CIS: Attagene CIS-FACTORIAL HepG2 Assay for human TAL Basal Promoter (AID 2282966).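 Note: background control endpoint measuring basal TAL promoter reporter mRNA not a specific factor.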 The conditions noted are these: HepG2 Attagene cis-factorial TAL promoter reporter; actives raise or lower the signal. In outline: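 HepG2 cells transiently transfected with multiplexed cis-promoter reporter units, dosed 24 h. Reporter mRNA quantified by RT-PCR, 6-FAM labelling, HpaI digestion and capillary electrophoresis; TAL basal promoter serves as background control, fitted bidirectionally versus DMSO.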

Experiment [13] can be described thus: ATG_TGFb_CIS: Attagene CIS-FACTORIAL HepG2 Assay for human Transforming Growth Factor (TGF) (AID 2282967). The conditions noted are these: HepG2 Attagene CIS TGFb reporter, mRNA transcription; actives raise or lower the signal. Summed up:
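Bidirectional fitting relative to DMSO gave the endpoint. Underlying data: reporter mRNA from HepG2 cells carrying transiently transfected cis-regulated reporter constructs, harvested 24 h after dosing and analyzed by RT-PCR and capillary electrophoresis.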

Experiment [14] deals with Estrogen receptor (Homo sapiens) (UniProt P03372). Description: ATG_ERa_TRANS: Attagene TRANS-FACTORIAL HepG2 Assay for human Estrogen Receptor alpha (ERa) (AID 2282970; active = hit-call score of the fitted dose curve at least 0.9, where 1 is the maximum). The conditions noted are these: HepG2 Attagene TRANS ERa GAL4 reporter, mRNA. Summed up: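 HepG2 cells transiently transfected with multiplexed GAL4-UAS reporter units read out chimeric NR-Gal4 activity. After 24 h compound exposure, reporter mRNA was quantified by RT-PCR, 6-FAM labeling, HpaI digestion and capillary electrophoresis, relative to DMSO.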

Experiment [15] addresses X-box-binding protein 1 (Homo sapiens) (UniProt P17861). The experiment is described as follows: ATG_Xbp1_CIS: Attagene CIS-FACTORIAL HepG2 Assay for human X-box Binding Protein 1 (XBP1) (AID 2282972). The settings on record: HepG2 XBP1 cis-element reporter, Attagene multiplex; actives raise or lower the signal. In outline:
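Fluorescence-labelled cDNA fragments from reporter transcripts, separated by capillary electrophoresis, give the signal. Source: HepG2 cells transfected with promoter-driven reporter units, harvested 24 h post-dose. DMSO served as reference for bidirectional curve fitting.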

A short description of experiment [16]: ATG_M_19_TRANS: Attagene TRANS-FACTORIAL HepG2 Assay for M19 Transcription Factor (Internal Marker) (AID 2282974; active = hit-call score of the fitted dose curve at least 0.9, where 1 is the maximum). The settings on record: HepG2 Attagene TRANS-FACTORIAL M19 internal marker reporter. Summed up: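 HepG2 transiently transfected with GAL4-UAS multiplex reporter constructs, exposed 24 h; reporter RNA quantified by RT-PCR, 6-FAM labeling, HpaI digestion and capillary electrophoresis; internal background marker fitted upward versus DMSO.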

Experiment [17] deals with Androgen receptor (Homo sapiens) (UniProt P10275). Description: ATG_AR_TRANS: Attagene TRANS-FACTORIAL HepG2 Assay for human Androgen Receptor (AR) (AID 2282973; active = hit-call score of the fitted dose curve at least 0.9, where 1 is the maximum). The conditions noted are these: HepG2 Attagene TRANS-FACTORIAL AR reporter transcription. In outline: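 HepG2 cells transiently transfected with AR-Gal4 chimera and GAL4-UAS reporter units; chemical exposure 24 h. Reporter mRNA quantified by RT-PCR with fluorescent labelling and capillary electrophoresis; gain-of-signal fitted against DMSO.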

Experiment [18] in a line: ATG_VDRE_CIS: Attagene CIS-FACTORIAL HepG2 Assay for human Vitamin D Receptor Element (VDRE) (AID 2282968). The conditions noted are these: HepG2 VDRE cis-reporter transcription, actives raise or lower the signal. In outline: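 Transiently transfected HepG2 cells carrying cis-regulated reporter transcription units were exposed for 24 h. Reporter mRNA was measured by RT-PCR with fluorescent labelling and capillary electrophoresis, and fitted in both directions against DMSO.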

For orientation: AC50 means the midpoint of the concentration-response curve, whichever way the signal moves.

Inconclusive results are not listed. Activity calls are given as the source filed them. Rule for the calls, unless noted: active = hit-call score of the fitted dose curve at least 0.9, where 1 is the maximum; inactive = score below 0.9.

Transcription factor Sp1 (Homo sapiens), sequence (P08047 whole entry, looked up): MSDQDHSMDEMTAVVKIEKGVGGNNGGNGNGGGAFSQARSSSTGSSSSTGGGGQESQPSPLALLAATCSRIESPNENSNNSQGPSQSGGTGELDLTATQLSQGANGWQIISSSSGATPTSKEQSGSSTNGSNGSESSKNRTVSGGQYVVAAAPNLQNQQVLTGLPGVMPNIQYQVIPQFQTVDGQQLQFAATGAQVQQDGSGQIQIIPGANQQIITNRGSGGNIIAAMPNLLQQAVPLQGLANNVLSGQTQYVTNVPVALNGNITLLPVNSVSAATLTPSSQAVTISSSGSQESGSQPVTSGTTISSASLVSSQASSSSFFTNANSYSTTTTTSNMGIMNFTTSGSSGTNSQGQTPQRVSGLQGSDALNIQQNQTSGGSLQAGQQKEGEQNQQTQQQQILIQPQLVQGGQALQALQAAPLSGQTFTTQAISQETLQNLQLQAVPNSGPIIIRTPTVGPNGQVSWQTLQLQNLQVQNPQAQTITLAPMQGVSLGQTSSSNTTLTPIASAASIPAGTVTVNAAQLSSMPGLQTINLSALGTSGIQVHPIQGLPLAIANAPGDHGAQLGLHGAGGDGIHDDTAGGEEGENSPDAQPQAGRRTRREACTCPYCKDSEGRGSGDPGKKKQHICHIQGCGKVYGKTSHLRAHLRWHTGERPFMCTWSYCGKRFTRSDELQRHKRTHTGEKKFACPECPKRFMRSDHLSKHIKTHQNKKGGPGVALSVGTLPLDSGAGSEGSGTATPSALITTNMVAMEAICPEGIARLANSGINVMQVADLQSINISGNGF
Estrogen receptor (Homo sapiens), sequence (P03372 whole entry, looked up, the tested form may be a part): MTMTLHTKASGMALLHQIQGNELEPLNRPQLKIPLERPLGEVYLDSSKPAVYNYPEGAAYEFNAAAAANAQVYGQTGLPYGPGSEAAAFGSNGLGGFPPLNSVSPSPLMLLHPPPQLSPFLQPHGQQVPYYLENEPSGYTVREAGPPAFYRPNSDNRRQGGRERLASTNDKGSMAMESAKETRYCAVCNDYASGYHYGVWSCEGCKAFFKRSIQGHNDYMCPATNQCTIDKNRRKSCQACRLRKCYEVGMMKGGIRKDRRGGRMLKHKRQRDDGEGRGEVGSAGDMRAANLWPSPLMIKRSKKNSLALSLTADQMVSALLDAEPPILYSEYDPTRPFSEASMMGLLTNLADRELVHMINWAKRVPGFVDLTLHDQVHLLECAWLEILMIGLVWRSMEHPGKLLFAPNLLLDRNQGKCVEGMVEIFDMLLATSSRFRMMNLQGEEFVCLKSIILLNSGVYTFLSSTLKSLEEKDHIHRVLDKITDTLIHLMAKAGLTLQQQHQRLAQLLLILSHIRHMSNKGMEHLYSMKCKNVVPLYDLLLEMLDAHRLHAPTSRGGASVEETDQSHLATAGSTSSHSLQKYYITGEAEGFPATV
Signal transducer and activator of transcription 3 (Homo sapiens), sequence (P40763 whole entry, looked up): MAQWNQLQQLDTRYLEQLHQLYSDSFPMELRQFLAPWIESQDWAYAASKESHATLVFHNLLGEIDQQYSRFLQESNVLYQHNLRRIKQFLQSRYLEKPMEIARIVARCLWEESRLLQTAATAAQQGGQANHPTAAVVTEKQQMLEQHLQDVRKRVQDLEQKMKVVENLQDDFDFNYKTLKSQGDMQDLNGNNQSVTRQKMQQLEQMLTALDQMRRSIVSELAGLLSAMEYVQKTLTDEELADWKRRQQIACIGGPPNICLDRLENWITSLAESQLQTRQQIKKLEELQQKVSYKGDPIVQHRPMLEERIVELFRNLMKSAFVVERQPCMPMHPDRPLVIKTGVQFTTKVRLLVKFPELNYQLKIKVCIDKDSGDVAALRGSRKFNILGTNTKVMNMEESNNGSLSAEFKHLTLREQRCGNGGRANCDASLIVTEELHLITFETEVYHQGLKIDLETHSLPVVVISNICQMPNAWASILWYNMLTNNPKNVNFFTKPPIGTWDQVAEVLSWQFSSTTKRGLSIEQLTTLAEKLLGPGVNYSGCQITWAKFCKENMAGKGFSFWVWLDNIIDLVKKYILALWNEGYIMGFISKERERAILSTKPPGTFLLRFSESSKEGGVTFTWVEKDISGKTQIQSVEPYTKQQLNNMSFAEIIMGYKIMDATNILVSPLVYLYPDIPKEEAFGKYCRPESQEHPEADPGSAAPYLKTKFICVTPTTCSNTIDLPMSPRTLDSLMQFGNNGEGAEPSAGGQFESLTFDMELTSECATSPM
Paired box protein Pax-6 (Homo sapiens), sequence (P26367 whole entry, looked up): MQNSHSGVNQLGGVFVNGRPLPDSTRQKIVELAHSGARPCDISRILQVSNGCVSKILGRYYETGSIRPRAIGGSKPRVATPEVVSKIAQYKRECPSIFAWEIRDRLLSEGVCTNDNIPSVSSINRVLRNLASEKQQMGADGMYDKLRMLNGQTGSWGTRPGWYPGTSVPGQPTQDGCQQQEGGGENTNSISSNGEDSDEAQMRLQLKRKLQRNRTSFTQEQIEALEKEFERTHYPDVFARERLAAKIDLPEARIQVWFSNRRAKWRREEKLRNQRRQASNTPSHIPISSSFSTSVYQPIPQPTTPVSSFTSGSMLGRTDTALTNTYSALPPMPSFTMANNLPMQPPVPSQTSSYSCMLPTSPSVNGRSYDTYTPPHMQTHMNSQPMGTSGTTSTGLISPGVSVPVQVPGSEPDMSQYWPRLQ
X-box-binding protein 1 (Homo sapiens), sequence (P17861 whole entry, looked up, the tested form may be a part): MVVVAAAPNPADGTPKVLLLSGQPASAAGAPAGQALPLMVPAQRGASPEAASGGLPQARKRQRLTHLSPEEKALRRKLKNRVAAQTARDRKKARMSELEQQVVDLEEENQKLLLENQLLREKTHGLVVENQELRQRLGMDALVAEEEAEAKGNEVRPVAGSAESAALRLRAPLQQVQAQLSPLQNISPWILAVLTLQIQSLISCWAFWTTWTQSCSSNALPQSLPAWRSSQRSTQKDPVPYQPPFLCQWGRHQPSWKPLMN
Androgen receptor (Homo sapiens), sequence (P10275 whole entry, looked up, the tested form may be a part): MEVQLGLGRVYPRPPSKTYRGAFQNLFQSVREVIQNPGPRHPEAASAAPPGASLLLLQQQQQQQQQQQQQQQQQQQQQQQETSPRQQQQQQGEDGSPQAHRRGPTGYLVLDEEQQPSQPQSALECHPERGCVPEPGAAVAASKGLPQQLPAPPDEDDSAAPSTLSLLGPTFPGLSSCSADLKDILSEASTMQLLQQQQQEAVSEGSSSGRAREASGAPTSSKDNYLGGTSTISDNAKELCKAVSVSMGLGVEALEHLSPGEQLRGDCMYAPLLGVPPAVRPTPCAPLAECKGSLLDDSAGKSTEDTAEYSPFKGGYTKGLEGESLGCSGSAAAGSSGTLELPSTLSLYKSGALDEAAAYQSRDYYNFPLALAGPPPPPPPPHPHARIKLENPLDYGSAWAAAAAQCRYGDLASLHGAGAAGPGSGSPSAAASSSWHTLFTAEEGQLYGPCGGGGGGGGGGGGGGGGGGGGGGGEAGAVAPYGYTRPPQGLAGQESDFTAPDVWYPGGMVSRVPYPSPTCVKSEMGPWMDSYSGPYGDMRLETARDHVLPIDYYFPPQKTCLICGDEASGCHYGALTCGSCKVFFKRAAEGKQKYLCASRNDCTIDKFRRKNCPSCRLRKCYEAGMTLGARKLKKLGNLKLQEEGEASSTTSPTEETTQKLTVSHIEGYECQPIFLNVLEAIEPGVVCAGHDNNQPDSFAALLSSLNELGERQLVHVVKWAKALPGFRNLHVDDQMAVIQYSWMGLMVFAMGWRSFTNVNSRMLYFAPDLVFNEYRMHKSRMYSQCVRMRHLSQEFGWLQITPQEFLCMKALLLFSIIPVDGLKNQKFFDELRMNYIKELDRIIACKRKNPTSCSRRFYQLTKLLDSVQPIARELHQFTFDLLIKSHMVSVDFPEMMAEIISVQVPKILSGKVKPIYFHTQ

As to `CSC(=O)c1c(C(F)F)nc(C(F)(F)F)c(C(=O)SC)c1CC(C)C`, the outcome in experiment [1], in [2], in experiment [4], in [5], in experiment [6] and in experiment [7] was inactive. For the same compound, the result in experiment [8], in experiment [9], in [10], in experiment [11], in experiment [12] and in experiment [13] was inactive. Also, the result in experiment [15] and in experiment [16] was inactive. For the same compound, the concentration at half-maximal activity (AC50) in experiment [3] is 0.451 µM (active); in experiment [14], 8.26 µM (active).
`CCOP(=O)(OCC)Oc1nc(Cl)c(Cl)cc1Cl`: the outcome in [1], in experiment [2], in experiment [5], in experiment [6], in [7] and in experiment [9] was inactive. Moreover, the compound was called inactive in experiment [10], in [11], in experiment [12], in experiment [13], in [15] and in experiment [17]. For the same compound, the compound was classed as inactive in [16]. The concentration at half-maximal activity (AC50) in [3] is 45.7 µM (active); in experiment [4] it was 29.9 µM (active); in [8], 15.6 µM (active); in experiment [14], 50 µM (active).
Turning to `CC1(C)CCC(=Cc2ccc(Cl)cc2)C1(O)Cn1cncn1` (stereo not given), the outcome in [1], in experiment [2], in [5], in [6], in [7] and in experiment [9] was inactive. For the same compound, the compound was classed as inactive in experiment [10], in experiment [11], in experiment [12], in experiment [13], in experiment [14] and in experiment [15]. Also, the compound was classed as inactive in experiment [16]. The AC50 in experiment [3] is 3.16 µM (active); in experiment [4] it was 29.7 µM (active); in experiment [8], 15 µM (active); in experiment [18] it was 8.04 µM (active).
As for `COC(=O)NC(=S)Nc1ccccc1NC(=S)NC(=O)OC`, the half-maximal activity concentration (AC50) in experiment [1] was 21.3 µM (active); in experiment [3], 7.61 µM (active); in [4], 34 µM (active). In addition, the compound was classed as inactive in experiment [2], in experiment [5], in experiment [6], in experiment [7], in [8] and in experiment [9]. For the same compound, the outcome in experiment [10], in experiment [11], in [12], in experiment [13], in experiment [14] and in experiment [15] was inactive.
